Measurements reported in PMC5540273 (PLoS ONE, 2017).

System: MLK3
Conditions: concentration: 1 μM, replicates: in singlicate; n = 1
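Also: KINOMEscan kinase panel screen.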

Row | SMILES | %Inh
1 | COc1ccc(Nc2nccc(N3CCC(NC(=O)Nc4cccc(C(C)=O)c4)C3)n2)cc1 (stereo not drawn) [GSK1379731] | 0%
2 | Fc1ccc(-c2nn3c(OCC(F)(F)F)cccc3c2-c2ccncc2)cc1 [GW514784] | 0%
3 | Cc1cn2c(=O)cc(N3CCOCC3)nc2n1Cc1cccc(Cl)c1Cl [GSK2334006] | 38%
4 | Fc1ccc(-c2ncn(CCCN3CCOCC3)c2-c2cccnc2)cc1 [SB-211743] | 17%
5 | C[C@@H](Oc1cc(-n2cnc3ccc(NC(=O)NC(C)(C)C)cc32)sc1C(N)=O)c1ccccc1Cl [GSK346294] | 37%
6 | Cc1ccc(C(=O)NCC(N)=O)cc1-n1c(C)cc(OCc2ccc(F)cc2F)c(Br)c1=O | 22%
7 | c1ccc(-c2n[nH]cc2-c2ccnc3ccccc23)nc1 [GW271431] | 22%
8 | O=C1Cc2cc(Nc3nc(NCc4cccc(S(=O)(=O)C(F)(F)F)c4)ncc3C(F)(F)F)ccc2N1 | 3%
9 | NCC(NC(=O)c1cc(-c2cn[nH]c2)c(-c2ccnc3[nH]ccc23)s1)c1ccccc1.O=C(O)C(F)(F)F.O=C(O)C(F)(F)F (stereo not drawn) [GSK1325775] | 0%
10 | COc1ccc(Nc2nccc(N3CCC(NC(=O)Nc4cc(C)ccc4C)C3)n2)cc1 (stereo not drawn) [GSK1379741] | 0%
11 | CC(C)Oc1ccc2c(-c3ccnc(Nc4ccc(N5CCN(C)CC5)cc4)n3)cnn2n1 [GW696155] | 0%
12 | O=C(c1ccc(-c2cc(-c3c[nH]nc3-c3ccccn3)ccn2)cc1)N1CCOCC1 [GW812171] | 0%
